# From PubChem BioAssay AID1851 (National Center for Advancing Translational Sciences (NCATS), 2009)
# Where “and” joins values, the source holds several entries; their conditions need not be identical. Equal values may be shown once. The whole screen tested about 16,000 compounds, of which about 5,800 (36%) were called active. About 23% were inconclusive and are not listed. Calls come from the whole dose curve; as a rule, active = well fitted curve in the direction sought with a large enough effect; inconclusive = small, poorly fitted or top-dose-only effect, or effect the other way; inactive = no such curve, though single readings can be large or run the other way. This is one part of the list. Some structures have more than one record in an assay (separate samples or runs), and their calls can disagree.
# Molecular target: Cytochrome P450 2C19 (Homo sapiens) (UniProt P33261)
# Sequence (P33261 whole entry, looked up): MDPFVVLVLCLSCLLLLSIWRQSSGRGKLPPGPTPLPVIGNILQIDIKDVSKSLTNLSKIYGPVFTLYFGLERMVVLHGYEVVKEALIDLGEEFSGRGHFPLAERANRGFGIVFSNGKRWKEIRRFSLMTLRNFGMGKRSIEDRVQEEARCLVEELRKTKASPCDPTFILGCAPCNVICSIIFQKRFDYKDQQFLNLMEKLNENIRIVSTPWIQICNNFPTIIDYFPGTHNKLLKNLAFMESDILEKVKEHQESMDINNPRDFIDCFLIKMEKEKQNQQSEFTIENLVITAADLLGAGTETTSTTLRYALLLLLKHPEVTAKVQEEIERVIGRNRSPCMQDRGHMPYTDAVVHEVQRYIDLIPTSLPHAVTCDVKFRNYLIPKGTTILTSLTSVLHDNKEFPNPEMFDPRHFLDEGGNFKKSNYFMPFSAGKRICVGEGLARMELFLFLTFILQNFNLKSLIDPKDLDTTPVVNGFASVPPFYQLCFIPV
# Experiment: Cytochrome panel assay with activity outcomes
# Details: recombinant CYP, pro-luciferin dealkylation, luminescence, p450-cyp2c19; series mostly up to 57.1 µM
# % is set by controls: 0 for no effect and ±100 for the full control effect.
SMILES,"activity, negative = inhibition",AC50
O=C(c1cnccn1)N1CCC2(CC1)CN(c1ccccn1)C2,–,inactive
Cn1ncc(C#N)c1/N=C/N1CCCCCC1,–,14.1 µM (active)
O=C(c1ccco1)N1CCC2(CCCN(Cc3ccccc3)C2)CC1,–,inactive
Cc1cc(C)c(NC(=O)C(C)Sc2nnc(-c3ccco3)n2-c2ccccc2)c(C)c1 (stereo unspecified),–,1.78 µM (active)
Cc1noc(C)c1-c1nc(Nc2ccccc2)c2ccccc2n1,–,inactive
Cc1cc(C)c(S(=O)(=O)N2CCN(c3ccc([N+](=O)[O-])c(NCC4CCCO4)c3)CC2)c(C)c1 (stereo unspecified),–,3.16 µM (active)
CC(C)[C@H](NC(=O)OC(C)(C)C)[C@@H](O)CC(=O)OC(C)(C)C,-17.9% [at 11.4 µM] (inactive),–
CCNC(=O)COC(=O)c1cc(=O)[nH]c2ccccc12,–,inactive
Cc1nc(S(=O)(=O)N(C)c2ccccc2)c(C#N)c(C)c1Cl,–,6.31 µM (active)
CC(NC(=O)CN1CCCC1)C12CC3CC(CC(C3)C1)C2 (stereo unspecified),–,15.8 µM (active)
O=C(N/N=C1/C[C@@H](O)[C@@H](O)[C@@H]2[C@@H]3C(=O)N(Cc4ccccc4)C(=O)[C@H]3CC[C@@H]12)OCc1ccccc1,9.42% [at 11.4 µM] (inactive),–
O=C(Oc1ccc2ccccc2c1Br)N1CCCCCC1,–,1.78 µM (active)
Cc1oc(-c2ccccc2)cc1C(=O)Nc1ccc(N(C)C)cc1,–,5.62 µM (active)
O=C(NCCN1CCOCC1)c1csc2c1CCCCC2,–,28.2 µM (active)
C[C@@]12CCC(=O)C=C1CC[C@H]1[C@H]3CC[C@](O)(C(=O)CO)[C@]3(C)CC(=O)[C@@H]12,–,inactive
Cc1cnc(CNc2ncncc2-c2ccccc2C)cn1,–,7.94 µM (active)
CCN=C1NN=C(c2ccc(C)cc2)CS1,–,10 µM (active)
Cc1sc(NC(=O)c2ccco2)c(C(c2cccnc2)N2CCN(C)CC2)c1C (stereo unspecified),–,20 µM (active)
O=C1CC2(CCCC2)CC(=O)N1CCCCNC[C@H]1COc2ccccc2O1,–,inactive

SMILES,"activity, negative = inhibition",AC50
CCOC(=O)Cc1csc(NC(=O)c2ccc(Cl)nc2)n1,–,10 µM (active)
COc1ccc2c(c1)c(CC(=O)O)c(C)n2Cc1ccc(Cl)cc1,–,10 µM (active)
O=C(/C=C\C=C/c1ccc2c(c1)OCO2)N1CCCCC1,–,inactive
O=C(Nc1cccc2ccccc12)/C(=C/c1ccc([N+](=O)[O-])cc1)NC(=O)c1ccccc1,–,7.94 µM (active)
O=C(COc1cccc2ccccc12)N1c2ccccc2CCc2ccccc21,–,0.447 µM (active)
O=C(NCCc1ccccn1)c1cc(C(=O)C2CCCCC2)c[nH]1,–,inactive
CN(C)c1ccnc(-c2ccccc2C(F)(F)F)n1,–,inactive
COc1ccc(N2CC(C(=O)Nc3cc(C)on3)CC2=O)cc1 (stereo unspecified),–,inactive
COc1cccc(-c2cc(NCc3ccc(OC)cc3OC)ncn2)c1,–,5.01 µM (active)
CCc1cc2c(nc1CC)CCN(CC/C(C)=N/O[C@@H](C)c1cn([C@@H]3COC[C@@H]3O)nn1)C2,14.6% [at 11.4 µM] (inactive),–
Clc1cccc(Cl)c1NC1=NCCN1,–,inactive and 5.01 µM (active)
C[C@H]1C[C@H]2[C@H]3CCC4=CC(=O)C=C[C@@]4(C)[C@]3(F)[C@H](O)C[C@]2(C)[C@@]1(O)C(=O)COP(=O)(O)O,18.4% [at 11.4 µM] (inactive),–
Cn1cccc1C(=O)N1CCC2(CC1)CN(c1ccncc1)C2,–,1.26 µM (active)
CCOC(=O)C(NC(C)=O)C(OC(C)=O)c1cccc(N(CCO)CCO)c1 (stereo unspecified),–,inactive
COc1ccc(-c2nc3cnc(Nc4cccc(OC)c4)nc3n(Cc3cccs3)c2=O)cc1,–,inactive
CN(C)c1cc[n+](CC(=O)Nc2cc(C(F)(F)F)ccc2Cl)cc1,–,inactive
CO[C@H]1COC(=O)C/C=C\[C@@H](C)COC(=O)[C@@H](C)NC(=O)C/C=C\[C@@H]1C,16.7% [at 11.4 µM] (inactive),–
O=[N+]([O-])c1ccc(/C=N/n2c(COc3ccccc3)n[nH]c2=S)cc1,–,11.2 µM (active)
O=C(CC(=O)N/N=C\c1c(Cl)cccc1Cl)NCc1ccccc1,–,2.51 µM (active)

SMILES,"activity, negative = inhibition",AC50
CCOc1ccc(-n2ccnc2SCC(=O)Nc2nnc(C)s2)cc1,–,inactive
COc1ccc(NC(=O)c2ccc(C(=O)c3cc(OC)ccc3OC)cc2)cc1,–,inactive
O=C(c1ccccc1)c1ccc(OCCn2cnc3ccccc3c2=O)cc1,–,1.58 µM (active)
COc1ccccc1CCn1c(=O)c(-c2ccccc2)nc2cncnc21,–,0.631 µM (active)
COc1cccc(Sc2cc(N3CCOCC3)nc(-c3ccccc3)n2)c1,–,14.1 µM (active)
C[C@@H]1/C=C\CC(=O)OC[C@H]2O[C@@H](C=C[C@@H]2O)[C@H](C)/C=C\CC(=O)OC1,-20.4% [at 11.4 µM] (inactive),–
Cn1c(=O)c2c(ncn2CN2CCN(Cn3cnc4c3c(=O)n(C)c(=O)n4C)CC2)n(C)c1=O,-11.6% [at 11.4 µM] (inactive),–
CCN1CCN(CCCNC(=O)c2cc3cc4ccc(OC)cc4nc3o2)CC1,–,inactive
Cc1nc2ccc3nc(NC(=O)c4ccc(S(=O)(=O)N5CCOCC5)cc4)sc3c2s1,–,inactive
COc1ccc(C)cc1NC(=O)CCC(=O)Nc1nnc(C(F)(F)F)s1,–,inactive
COc1ccc(S(=O)(=O)N2CC3CCCN3c3ccc(C(F)(F)F)cc32)cc1 (stereo unspecified),–,0.562 µM (active)
CN(Cc1cc2ccccc2[nH]c1=O)S(C)(=O)=O,–,inactive
CCN1CCc2c(sc(NC(=S)NC(=O)c3ccccc3)c2C#N)C1,–,inactive
O=C1C[C@@H](O)[C@@H](O)[C@H]2[C@@H]3C(=O)N(Cc4ccccc4)C(=O)[C@@H]3CC[C@H]12,-9.62% [at 11.4 µM] (inactive) and 25.4% [at 11.4 µM] (inactive),–
Cc1ccc(S(=O)(=O)Nc2cc(=O)[nH]c3c2CCC3)cc1,–,0.631 µM (active)
O=C(Nc1ccc2c(c1)OCCO2)c1cc2sccc2n1Cc1ccccc1,–,3.16 µM (active)
COc1ccccc1-c1ccc2ncnc(Nc3ccccc3)c2c1,–,5.01 µM (active)
Cc1ccc(N(C(=O)c2csnn2)C(C(=O)NC(C)(C)C)c2cccs2)cc1 (stereo unspecified),–,2.51 µM (active)
